hNpr1 antagonist = Natriuretic polypeptide receptor (hNpr1) antagonism - Primary qHTS | Atrial natriuretic peptide receptor 1 (Homo sapiens), P16066 | HEK293 hNpr1 GloSensor cGMP, ANP-stimulated luminescence | Potency, µM (top dose mostly 46.3 µM), actives largely listed as inhibitors | 1.6% of 76,000 active; calls by dose curve; also: nearly all actives have a fitted effect of over 60% in size
Target sequence (P16066 whole entry, looked up): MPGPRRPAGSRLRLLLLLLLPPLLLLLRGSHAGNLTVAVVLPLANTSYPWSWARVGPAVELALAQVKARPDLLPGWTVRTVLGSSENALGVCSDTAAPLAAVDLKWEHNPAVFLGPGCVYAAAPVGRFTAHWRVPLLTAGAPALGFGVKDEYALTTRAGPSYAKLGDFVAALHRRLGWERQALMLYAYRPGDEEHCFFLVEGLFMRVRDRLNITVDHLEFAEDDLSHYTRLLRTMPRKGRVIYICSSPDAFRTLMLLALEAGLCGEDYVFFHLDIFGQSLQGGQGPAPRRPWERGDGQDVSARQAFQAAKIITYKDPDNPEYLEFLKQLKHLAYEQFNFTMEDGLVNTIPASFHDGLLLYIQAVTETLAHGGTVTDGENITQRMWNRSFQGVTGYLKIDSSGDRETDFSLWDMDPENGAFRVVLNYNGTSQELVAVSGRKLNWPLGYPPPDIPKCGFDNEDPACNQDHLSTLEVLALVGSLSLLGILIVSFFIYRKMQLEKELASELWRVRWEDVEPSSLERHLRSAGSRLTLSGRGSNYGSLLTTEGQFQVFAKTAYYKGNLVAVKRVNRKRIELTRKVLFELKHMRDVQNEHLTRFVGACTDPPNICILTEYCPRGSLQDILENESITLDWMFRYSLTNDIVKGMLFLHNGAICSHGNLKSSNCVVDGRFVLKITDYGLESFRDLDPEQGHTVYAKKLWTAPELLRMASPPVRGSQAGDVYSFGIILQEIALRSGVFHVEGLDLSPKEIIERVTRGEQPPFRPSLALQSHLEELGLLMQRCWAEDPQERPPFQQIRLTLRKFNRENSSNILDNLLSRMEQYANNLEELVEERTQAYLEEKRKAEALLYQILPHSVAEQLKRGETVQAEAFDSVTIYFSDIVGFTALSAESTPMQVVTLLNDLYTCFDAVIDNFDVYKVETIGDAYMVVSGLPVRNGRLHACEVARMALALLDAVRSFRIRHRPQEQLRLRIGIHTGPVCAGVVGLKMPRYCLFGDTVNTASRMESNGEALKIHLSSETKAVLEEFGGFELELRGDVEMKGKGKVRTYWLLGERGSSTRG
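HEK293 cells stably expressing human Npr1 and cGMP GloSensor pGS-40F, loaded 2 h with 2% GloSensor reagent, given compound 30 min at room temperature. Luminescence read before and 20 min after 0.1 nM hNppA.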
GPT2 inhibitor = Primary qHTS assay for inhibitors of Glutamate pyruvate transaminase 2 (GPT2); Alanine aminotransferase 2 (Homo sapiens), Q8TD30; Recombinant GPT2, coupled pyruvate oxidase/HRP Amplex Red fluorescence; Potency, µM (series often up to 57.7 µM), actives largely listed as inhibitors; 0.25% of 100,000 active; also: nearly all actives have a fitted effect of over 60% in size
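GPT2 10ng/uL, a-KG 250uM, L-Ala 2mM, HEPES pH7.5 + 0.0001% Tween; 30 min RT. Then Amplex mix (PO/HRP/ThPP), 30 min RT dark, fluorescence. AOA 50uM used as positive control.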
3T3 cytotox = Cytotoxic Profiling in NIH 3T3 Cell Line of Diverse Libraries Using Quantitative High-Throughput Screening; NIH 3T3 viability, CellTiter-Glo ATP luminescence, 48-72 h; 4.3% of 94,000 active; Potency, µM (series often up to 96.7 µM), most hits filed as inhibitors; also: nearly all actives have a fitted effect of over 55% in size
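First NIH 3T3 cells are plated at 400 cells/well; next compound is pinned in; then plates incubate 48 or 72 hr at 37 °C; finally CellTiter-Glo is added and luminescence read after 10 min.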
HEK293 tox = Cytotoxic Profiling in HEK 293 Cell Line of Diverse Libraries Using Quantitative High-Throughput Screening | 6.6% of 94,000 active | HEK 293 viability, ATP luminescence (CellTiter-Glo), 48-72 h | AID 1345083, 2018 | Potency, µM (top dose mostly 115 µM), hits mostly inhibitors; also: nearly all actives have a fitted effect of over 60% in size
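250 HEK 293 cells/well; compound by pintool; incubated 48 or 72 hr at 37 degree Celsius; CellTiter-Glo added, 10 min RT, luminescence imaged.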
Luciferase inh = Firefly luciferase inhibition profiling of diverse chemical library using quantitative high-throughput screening; purified P. pyralis luciferase, luminescence, biochemical; 2.5% of 76,000 active; Potency, µM (highest dose often 115 µM), actives largely listed as inhibitors; also: nearly all actives have a fitted effect of over 65% in size
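Purified 10nM P. pyralis luciferase with 10uM D-luciferin and 10uM ATP in 50mM Tris acetate pH 7.5, 10mM Mg acetate, 0.01% Tween-20, 0.05% BSA. qHTS titration; luminescence read by CCD imager.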
A number is an active result; 0 = inactive; ? = inconclusive; - = no result given; [ ] = remark or other dose. In the library only some 10% were active in any assay of this set; here they are far more common. Unless noted, calls follow the shape of the dose curve; as a rule, active = well fitted curve in the direction sought with a large enough effect; inconclusive = small, poorly fitted or top-dose-only effect, or another doubt; inactive = no such curve, though single readings can be large; an effect the other way counts as inactive or inconclusive.

SMILES	hNpr1 antagonist	GPT2 inhibitor	3T3 cytotox	HEK293 tox	Luciferase inh
COc1cc(F)ccc1-c1cc2c(ccn2CC2CCN(C)CC2)c(N2CCOCC2)n1	0	0	71µM	100µM	0
Cc1noc2c(NC3CCN(C)CC3)cc(-c3ccc(F)cc3)nc12	0	0	10µM	63µM	0
CC1Oc2ccc(NC(=O)Cc3ccc(F)cc3)cc2CN(CCc2ccc(F)cc2)C1=O (centres undefined)	0	0	?	?	0
Cc1ccc(C2Cn3nnc(C(=O)N4CCC(C(=O)NCc5ccccc5C)CC4)c3CO2)cc1 (centres undefined)	0	0	0	0	0
O=c1[nH]sc2cc(Cl)ccc12	-	14µM	-	-	-
CCCS(=O)(=O)N1CCC(c2noc(COc3ccc(C)cc3)n2)CC1	0	0	0	?	0
Cc1oc(C(O)c2ccccc2)nc1C(=O)Nc1ccc2[nH]c(=O)oc2c1 (centres undefined)	0	0	0	?	0
CCCN1CCN(C(=O)c2c(C)sc3ccn(CC(C)C)c(=O)c23)CC1	0	0	0	0	0
COc1ccc2nc([C@H]3CCN(Cc4cccnc4)C3)[nH]c2c1	0	0	0	0	70.8µM
COc1cc(-c2cnc3n[nH]c(-c4ccc(F)cc4C)c3n2)ccn1	0	0	?	79µM	0
CN(c1ccccc1)c1ccc2nnc(-c3cc(C(=O)Nc4ccccn4)ccn3)n2n1	0	0	?	56µM	0
COc1ncccc1CN1CC[C@@H]2OCC(=O)N(c3ccccc3)[C@H]2CC1	0	0	0	?	0
CC(C)N1CC[C@H](c2nnc(-c3ccccc3F)o2)C1	0	0	0	0	40µM
COc1ccc(Cn2nc(-c3ccccc3)nc2C2CCC(=O)NC2)cc1 (centres undefined)	0	0	0	?	35µM
O=C(CCc1c[nH]c2ccccc12)N1CCC[C@H]1c1nc(-c2ccc(F)cc2)n[nH]1	-	0	?	40µM	-
NC(=O)CNC(=O)c1cc2c(s1)CCN(C(=O)c1ccc(Cl)cc1)C2	0	?	0	0	0
CC(C)NC(=O)NCCNC(=O)c1ccc(-c2cccc(C(F)(F)F)c2)cc1	-	-	?	0	-
Cc1cc(C)cc(-c2ccccc2C=O)c1	-	0	?	?	-
O=C(Nc1cccc(C(F)(F)F)c1)c1nc2c(o1)CCN(Cc1ccc(F)cc1)CC2	0	0	28µM	28µM	0
O=C1Nc2nc(-c3c(O)cccc3OCC3CC3)cc([C@@H]3CCCNC3)c2CO1	-	0	-	-	-
Cc1nnc2ccc(NCc3ccc(F)cc3)nn12	?	0	?	?	?
COc1ccc(C(=O)N2CCn3c(nn(-c4ccc(OC)cc4)c3=O)C2)cc1	-	0	?	0	-
CCc1c(-c2nc(C3CCOC3)no2)[nH]c2ccccc12 (centres undefined)	0	0	?	?	0
Cc1ccc(C)c(CN2C(=O)NC3(CCN(C(=O)c4cnccn4)CC3)C2=O)c1	0	0	0	?	0
COc1ccccc1-c1ccc(CN2CCC(NC(=O)Cc3cccc(Cl)c3)C2)cc1 (centres undefined)	-	0	?	?	-
SMILES	hNpr1 antagonist	GPT2 inhibitor	3T3 cytotox	HEK293 tox	Luciferase inh
Cc1ccc2c(n1)N(C)[C@H](CO)CCN(Cc1ccc(OC(F)(F)F)cc1)C2	0	?	?	79µM	0
CN(Cc1cc(C[C@@H]2C[C@H](NCc3ncc[nH]3)C2(C)C)no1)c1ccccc1	0	0	100µM	63µM	?
Cc1ccc(Nc2ccnc(N3CCC(C(=O)N4CCCC4)CC3)n2)cc1	-	0	?	?	-
CCNC(=O)N[C@H]1C[C@@H](Cc2cc(CN3CCN(c4ccccc4)CC3)on2)C1(C)C	?	0	?	?	0
COc1cccc(C(C)N(C)Cc2nc(-c3cccs3)no2)c1 (centres undefined)	0	?	0	?	0
Nc1nc(CCC(=O)N2CCn3nc(C(O)c4ccccc4)cc3C2)cs1 (centres undefined)	0	0[11.5 µM]	0	0	0
C[C@@H]1C(=O)O[C@H]2[C@H]1CC[C@@]1(C)Cc3sc(NC(=O)CN(C)C)nc3[C@@H](C)[C@H]21	16µM	0	0	0	3.2µM
CC1CC(=O)[C@]2(O)C(C(=O)OCCc3ccc(O)c(O)c3)=CO[C@@H](O[C@@H]3O[C@H](CO)[C@@H](O)[C@H](O)[C@H]3O)[C@H]12 (some centres undefined)	-	0	-	-	-
COc1cccc(C(=O)N(C)Cc2cccc(C(F)(F)F)c2)c1	0	0	?	89µM	0
CC1=C[C@@H](CNCc2cccnc2)[C@H](C(C)C)C[C@H]1Cc1nnc(-c2ccccc2)o1	0	0	?	79µM	0
O=C(Cc1ccc(N(Cc2ccccc2)C(=O)c2ccco2)cc1)NCc1ccc(F)cc1	0	0	?	40µM	0
Cn1ncc2c(C(=O)NCc3ccc(C(F)(F)F)cc3)cc(-c3ccc(F)cc3)nc21	-	-	22.4µM	?	-
CC1(COc2ccccc2)COc2ccc(C(=O)Nc3ccccc3)cc2N1 (centres undefined)	0	0	?	71µM	0
CN(C)C(=O)c1ccc(-c2cnc3[nH]cc(CC(=O)N4CCOCC4)c3c2)cc1	0	0	?	?	0
CCCCCc1ccc(/C=C/C(=O)Nc2cc(Cl)ccc2C(=O)O)cc1	-	0	-	-	-
COc1ccc(-c2c(C(=O)NC3CCCCCC3)nc3sccn23)cc1	-	0	0	45µM	-
O=C(Cn1nc2c(cc1=O)CCCC2)N1CCN(Cc2ccccc2Cl)CC1	0	0	28µM	?	0
Cc1cccc(C(=O)N2CCCC(c3noc(COc4ccccc4F)n3)C2)c1 (centres undefined)	0	0	?	?	0
COc1ccc(Cc2nc3nccc(-c4ccc(OC)c(OC)c4)n3n2)cc1	0	0	14µM	?	0
Cc1ccc(CN2CCn3c(nn(-c4ccncc4)c3=O)C2)cc1	20µM	0	?	?	0
COc1cccc(-c2ccc(CN3CCCC3C(=O)NCc3ccccc3F)cc2)c1 (centres undefined)	-	0	?	?	-
O=C(NC1CCCCC1)c1nc2sccn2c1-c1ccccc1	-	0	?	63µM	-
CCOC(=O)C1CCN(C(=O)CC(c2ccc3c(c2)OCO3)c2c[nH]c3ccccc23)CC1 (centres undefined)	0	0	?	?	0
Cc1cccc2c(C3CCN(S(=O)(=O)c4c(Cl)cccc4Cl)CC3)c[nH]c12	0	0	?	?	0
COc1ccc(-c2cc(N3CCC(NC(=O)c4ccc5cc[nH]c5c4)CC3)n[nH]2)cc1	0	0	40µM	?	0
Cc1cc(C)c(CNC(=O)c2nc(-c3cccc(O)c3)cc3[nH]ccc23)c(=O)[nH]1	0	0	50µM	79µM	?
COc1ccc(Cl)cc1-c1ccc2c(c1)C(=O)N1CCN(C(=O)CN)C[C@H]1C(=O)N2	0	0	100µM	?	0
